The record followed here is PubChem BioAssay (EPA / NIEHS).

The AC50 is the concentration giving half of the maximal activity seen.

The source holds several records for some structures; these can differ, active in one and inactive in another. Activity calls are given as the source filed them. How the source made its calls: active means hit-call score of the fitted dose curve at least 0.9, where 1 is the maximum; inactive means score below 0.9.

The test can be described thus: ATG_PPRE_CIS: Attagene CIS-FACTORIAL HepG2 Assay for human Peroxisome Proliferator-activated Response Element (PPRE) (AID 2282958). The note with it: HepG2 PPRE cis-element reporter, Attagene transcription factor profiling; actives raise or lower the signal. How it is done: ATG_CIS is a cell-based, multiplexed-readout assay that uses HepG2, a human liver cell line, with measurements taken at 24 hours after chemical dosing in a 24-well plate.ATG_PPRE_CIS is one of 52 assay component(s) measured or calculated from the ATG_CIS assay. It is designed to make measurements of mRNA induction, a form of inducible reporter, as detected with fluorescence intensity signals by Reverse transcription polymerase chain reaction (RT-PCR) and Capillary electrophoresis technology.Data from the assay component ATG_PPRE_CIS was analyzed into 1 assay endpoint. This assay endpoint, ATG_PPRE_CIS, was analyzed with bidirectional fitting relative to DMSO as the negative control and baseline of activity. Using a type of inducible reporter, measures of mRNA for gain or loss-of-signal activity can be used to understand the reporter gene at the transcription factor-level as they relate to the gene PPARA and PPARD and PPARG. Furthermore, this assay endpoint can be referred to as a primary readout, because this assay has produced multiple assay endpoints where this one serves a reporter gene function. To generalize the intended target to other relatable targets, this assay endpoint is annotated to the nuclear receptor intended target family, where the subfamily is non-steroidal.
Human liver HepG2 cells are transiently transfected with multiple reporter transcription units (MRTUs) in 6-well plates using FuGene 6 reagent (Roche; 3 ml FuGene/1 mg DNA). The MRTU constructs are regulated by a cis-regulating element (promoter). […] A major difference between the CIS and TRANS system is that in CIS activities of endogenous TFs are measured, whereas the TRANS assay evaluates changes in activities of exogenous, chimeric NR-Gal4 proteins. […] At the end of 24 hour incubation, total RNA was isolated using TriZol reagent (Invitrogen). The isolated RNA is then reverse-transcribed using oligo(dT) primer and Mo-MLV reverse transcriptase (Invitrogen) with DNAse I (Ambion) treatment for 30 min. The one-tenth of the produced cDNA was amplified by PCR using Taq DNA polymerase (Invitrogen) and two reporter sequence-specific primers. The PCR products were fluorescently labeled by primer extension with 6-arboxyfluorescein (6-FAM) 5'-labeled reporter sequence-specific primer (2 min at 95 C, 20 s at 68 C and 10 min at 72 C) and these products were digested with 5U of HpaI (New England Biolabs) for 2h at 37 C. The fragments were purified using Qiaquick PCR columns (Qiagen), analyzed on an ABI 3130xL genetic analyzer (Applied Biosystems) with peak positions identified by using a set of X-rhodamine (ROX)-labeled MapMarker1000 molecular weight standards (BioVentures). The raw capillary electrophoresis data was processed using Attagraph software (Attagene).
Regarding `CC(C)Cc1ccccc1`, the call was inactive.
For `O=C1OC2(c3ccc(O)cc3Oc3cc(O)ccc32)c2ccccc21`, the result was inactive.
Regarding `C1COCO1`, the outcome was inactive.
For `CCCO[Si](OCCC)(OCCC)OCCC`, the AC50 is 42.2 µM (active).
With `CCC=C(C)C=O`, the outcome was inactive.
In the case of `C[C@]12CC[C@@H]3c4ccc(O)cc4CC[C@H]3[C@@H]1CC[C@@H]2O`, the compound was classed as inactive and the AC50 is 27 µM (active).
Regarding `Nc1cc([N+](=O)[O-])ccc1C(=O)O`, the result was inactive.
Regarding `NCCN1CCNCC1`, the compound was classed as inactive.
In the case of `CCCCCCCC1CCCC1=O` (stereo not given), the outcome was inactive.
As for `CCCCOCCOCCOCCO`, the call was inactive.
On the same count and under the same terms, with `CC(=O)OC/C=C(C)/C=C/C=C(C)/C=C/C1=C(C)CCCC1(C)C` the entry was “inactive”; with `CC(=O)Nc1cc(S(=O)(=O)O)cc2cc(S(=O)(=O)O)c(N=Nc3ccccc3)c(O)c12`, “inactive”.
As to `Cc1cc(O)c2c(c1)C(=O)c1cc(O)cc(O)c1C2=O`, the AC50 was 12 µM (active).
Take `C=C(C)CCCC(C)CCO` (stereo not given): the compound was classed as inactive.
As to `CC(CO)(CO)[N+](=O)[O-]`, the compound was called inactive.
The same measure, in the same setting: the value for `c1ccc2c(c1)-c1ccc3ccc4cccc5cc-2c1c3c45` was “inactive”; that for `CCCCCCCCCCCCOC(C)=O` was “inactive”; that for `Cc1cc(N)n(-c2ccccc2)n1` was “inactive”.
As for `CC12CCC(C1)C(C)(C)C2O` (stereo not given), the call was inactive.
Still for that read-out and setting: the value for `COC(=O)c1cccc(C(=O)OC)c1` was “inactive”.
Still for that read-out and setting: the value for `CCC(=O)OC(C)(C)C1CC=C(C)CC1` (stereo not given) was “inactive”.
Take `C=CC(=O)OCC(CO)(COC(=O)C=C)COC(=O)C=C`: the AC50 was 117 µM (active).
Take `CC(=O)N(C)C`: the result was inactive.
For `CCC(C)(C)c1cc(O)c(C(C)(C)CC)cc1O`, the compound was called inactive.
The same measure, in the same setting: the value for `CC(C)CCOC(=O)CC(C)C` was “inactive”.
Regarding `CC(C)(C)c1ccc(S)cc1`, the compound was called inactive.
The same measure, in the same setting: with `CN(C)CCC=C1c2ccccc2CCc2ccccc21` the entry was “inactive”.
For the compound `CC(C)N(c1ccccc1)C(C)C`, the compound was classed as inactive.
Consider `C=CCCCCCCCCC(=O)OCC`, for which the compound was called inactive.
The same measure, in the same setting: with `CC1=CCC(C(C)(C)O)CC1` (stereo not given) the entry was “inactive”; with `Cc1ccccc1S`, “inactive”; with `Cc1cc(O)c(C)c(C)c1O`, “inactive”.
On to `C=C(C)C(=O)OCCOCCOC(=O)C(=C)C`, for which the compound was called inactive.
With `CC(C)C(=O)c1ccccc1`, the outcome was inactive.
On to `CCCCCCCCCOS(=O)(=O)O`, for which the AC50 was 24 µM (active).
As to `O=C(O)C1=NN(c2ccc(S(=O)(=O)O)cc2)C(=O)C1`, the outcome was inactive.
For `CC/C=C\C#N`, the outcome was inactive.
Same read-out and setting: the value for `CC/C=C\CCOC(=O)C(C)C` was “inactive”.
Consider `CCCCC/C=C\C=C\C(=O)OCC`, for which the concentration at half-maximal activity (AC50) was 4.97 µM (active).
